Hits are enriched below; roughly 2.4% of the tested compounds scored in any of these assays.
POLK inh = inhibitors of human DNA polymerase kappa; Q9UBT6; purified Pol kappa, fluorescent DNA synthesis assay, 10 min; Potency, µM (series often up to 107 µM), hits mostly inhibitors; actives 0.53% (n = 400,000); AID 588579
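Fluorescent qHTS in 1536-well format: enzyme (10 nM) and compound sat 15 min at room temperature before 50 nM substrate (final) was added. Signal taken at 0 and 10 min; no-enzyme buffer wells were negative controls.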
FEN1 inh = inhibitors of human flap endonuclease 1 | actives 0.35% (n = 390,000) | Potency, µM (series often up to 114 µM), most hits filed as inhibitors | Recombinant FEN1 flap cleavage, fluorescence, 15 min | P39748; also: nearly all actives have a fitted effect of over 65% in size
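Recombinant FEN1 (10 nM) was preincubated with pin-transferred compounds for 15 min at room temperature, then flap DNA substrate (50 nM final) was added. Plates were read at 0 and 15 min, and normalized concentration–response data were fitted to a four-parameter Hill equation.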
Pol eta inh = inhibitors of human DNA polymerase eta. Q9Y253. recombinant Pol eta, fluorescent DNA replication assay. Potency, µM (series often up to 114 µM), actives largely listed as inhibitors. actives 1.2% (n = 390,000). AID 588591
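Pol eta (10 nM) was preincubated with compounds for 15 min at room temperature, after which fluorescent replication substrate (50 nM final) was added to start the reaction. Fluorescence was read kinetically at 0 and 10 min.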
POLI inh = inhibitors of human DNA polymerase iota; actives 1% (n = 390,000); AID 588590; Potency, µM (series often up to 115 µM), hits mostly inhibitors; Q9UNA4; Pol iota fluorescent replication assay, 10 min
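Fluorescent replication assay read twice, at 0 min and 10 min after adding 50 nM (final) substrate. Enzyme (10 nM) and compounds were first incubated 15 min at room temperature; enzyme-free buffer wells were negative controls.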
POLB inh = blocks human DNA polymerase beta activity; Pol beta primer extension/strand displacement, fluorescence kinetic; Potency, µM (top dose mostly 114 µM), usual class: inhibitors; P06746; actives 1.3% (n = 340,000); AID 485314
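Preincubation: enzyme (10 nM) with compound, 15 min, RT. Reaction: substrate added to 50 nM final. Reads: 0 and 10 min. Analysis: normalized, Hill fit.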
WRN helicase inh = WRN helicase (human) inhibition | AID 651768 | actives 0.46% (n = 360,000) | Potency, µM (series often up to 114 µM), actives largely listed as inhibitors | WRN helicase unwinding, fluorescent forked duplex, kinetic; also: nearly all actives have a fitted effect of over 55% in size
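WRN at 20 nM final preincubated with compound 15 min at room temperature; reaction started with 100 nM fluorophore/quencher forked duplex oligonucleotide and 2 mM ATP final. Unwinding followed kinetically by red fluorescence (ex 525, em 598 nm).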
Numbers stand for hits; – = inactive; ? = inconclusive; · = not tested or not shown; [ ] = dose if it differs, or a comment. Calls follow the shape of the dose curve; as a rule, active = well fitted curve in the direction sought with a large enough effect; inconclusive = small, poorly fitted or top-dose-only effect, or another doubt; inactive = no such curve, though single readings can be large; an effect the other way counts as inactive or inconclusive.

SMILES | POLK inh | FEN1 inh | Pol eta inh | POLI inh | POLB inh | WRN helicase inh
Cc1cc([N+](=O)[O-])c(C)cc1-c1ccc(/C=N/n2cnnc2)o1 | – | – | ? | – | – | –
COc1c(Br)cc(/C=N/n2c(-c3ccccc3)n[nH]c2=S)c(O)c1Br | 2µM | ? | 79.4µM | ? | 3.55µM | ?
Cc1cc(/C=N/NC(=O)C(O)(c2ccccc2)c2ccccc2)c(C)n1-c1ccc(C(=O)O)cc1 | – | – | 79µM | ? | ? | –[11.6 µM]
O=c1[nH]c(Nc2ccccn2)cc2ccccc12 | – | – | ? | ? | · | –
CCOCCCNC(=O)c1cc2c(-c3ccc(OC)c(OC)c3)nn(C)c2s1 | – | ? | ? | – | – | ·
CCN(CC)c1ccc(/C=C/C(=O)c2cccnc2)cc1 | – | – | – | – | – | –
Cc1cc(OCC(=O)N(Cc2ccc(N(C)C)cc2)C2CCS(=O)(=O)C2)cc(C)c1Cl (configuration not stated) | – | – | – | – | ? | ·
COc1ccc(C)cc1NC(=O)COC(=O)c1ccc([N+](=O)[O-])o1 | – | – | – | – | – | –
Cc1nc(C(F)(F)F)ccc1C(=O)N1CCCC1(C)C(=O)NCC(C)C (configuration not stated) | · | · | · | · | · | –
Cc1[nH]c2ccccc2c1/C=N/NC(=O)c1ccccc1 | – | – | – | – | – | –
Cc1ccsc1/C=N/n1c(-c2cc(-c3ccccc3)n[nH]2)n[nH]c1=S | ? | – | ? | ? | 11.2µM | –
COc1cc(CCC(O)CC(=O)CCc2ccccc2)ccc1O (configuration not stated) | – | – | – | 79µM | 25µM | –[11.6 µM]
C=C1N[C@]2(C(=O)COC(C)=O)[C@@H](C[C@H]3[C@@H]4CCC5=CC(=O)C=C[C@]5(C)[C@H]4[C@@H](O)C[C@@]32C)O1 | –[19.4 µM] | · | · | · | · | ·
O=Cc1coc2c(ccc3ccccc32)c1=O | · | · | · | · | 79µM | ·
COc1cc(-c2nc(Cn3nnc(C(=O)Nc4ccccc4)c3C)c(C)o2)cc(OC)c1OC | – | – | – | – | – | ·
COc1cccc(CNC(=O)CCc2cn(Cc3ccccc3Cl)c3ccccc23)c1 | – | – | – | – | – | ·
O=c1[nH]c(Nc2ccc(F)cc2)cc2ccccc12 | – | – | 22.4µM | 7.08µM | – | –
Cc1ccc(N2C(=O)/C(=C\c3ccco3)SC2=S)cc1 | 79µM | – | ? | ? | 45µM | ?
COC(=O)C1CCN(C(=O)COC(=O)c2cc(-c3ccccc3)nc3ccc(OC)cc23)CC1 | – | – | 40µM | 20µM | · | –[11.6 µM]
COc1ccc(C2=CC3=C(Br)C(=O)C(C)(O)C(=O)C3=CO2)cc1 (configuration not stated) | ? | – | ? | ? | 40µM | ?
CCOC(=O)COc1ccc(Br)cc1/C=C\c1[nH]c(=O)[nH]c(=O)c1[N+](=O)[O-] | – | – | 12.6µM | 89.1µM | ? | –[11.6 µM]
O=c1cc(CSc2nnnn2-c2ccccc2)nc(Nc2ccc(F)cc2)[nH]1 | ? | – | ? | 45µM | 45µM | –
O=C(NC(=S)Nc1ccc(NC(=O)c2cccs2)cc1)c1cc2ccccc2o1 | – | – | ? | – | 12.6µM | –
Cc1ccc(Sc2c(C(=O)NCc3ccccc3C)[nH]c3ccccc23)cc1 | – | – | – | – | – | ·
CC1(C(=O)Nc2cccc3cccnc23)CCN1Cc1csc2ccccc12 (configuration not stated) | · | · | · | · | · | –
SMILES | POLK inh | FEN1 inh | Pol eta inh | POLI inh | POLB inh | WRN helicase inh
COc1ccc(CNC(=O)CC[C@H]2O[C@@H](n3cc(C)c(=O)[nH]c3=O)C[C@@H]2O)cc1 | · | · | · | · | · | –
C#CCNC(=O)C[C@@H]1C[C@@]2(C(=O)OC)CCCCC=C2N(Cc2ccc(Cl)cc2Cl)C1=O | · | · | · | · | · | –
CCN(CCO)c1nc(SC)nc2c1sc1nc(-c3ccco3)c3c(c12)CCC3 | ? | – | – | ? | 7.1µM | –
CCCN(C)CCCOc1cc2nc(N3CCCN(C)CC3)nc(NC3CCN(C)CC3)c2cc1OC | – | 28µM | · | ? | · | ·
Oc1ccc(-c2cn3ccccc3n2)cc1O | – | – | – | – | – | –
Nc1ccc(C(=O)O)cc1 | – | – | – | – | · | –
Nc1nc(=S)[nH]c2n[nH]nc12 | – | – | · | 40µM | · | ·
N#C/C(=C(/O)CN1CCCCC1)c1nc(-c2ccc(Cl)cc2)cs1 | – | – | – | – | – | –
O=C(N/N=C/c1cccc(O)c1)c1ccc(NC(=O)C2CCCCC2)cc1 | – | – | – | ? | 31.6µM | –
O=C(CCN1C(=O)/C(=C/c2ccccc2Cl)SC1=S)Nc1ccccc1C(=O)O | – | – | 79.4µM | ? | ? | –
COC(=O)/C=C1\SC(=NC(=O)c2cccc([N+](=O)[O-])c2)NC1=O | – | – | ? | ? | – | –
O=C1NC(c2ccccc2Br)=N/C1=C\c1ccco1 | 79.4µM | – | – | ? | ? | –[11.6 µM]
CCN(CC)c1ccc(/C=C/c2ccc3ccccc3n2)cc1 | 40µM | 45µM | · | ? | · | ·
CCn1c(C)nc2cc(C(=O)N/N=C/c3ccc(O)c(O)c3O)ccc21 | 10µM | ? | 5µM | ? | 1.6µM | 18µM
NC(=O)c1c(NC(=O)CN2CCN(S(=O)(=O)c3ccccc3)CC2)sc2c1CCC2 | ? | – | ? | 13µM | · | ?
C=C(CN(C)C)C(=O)c1cc(OC)c(OC)cc1OC | – | – | – | – | · | ?
CC(C)c1ccc(NC(=O)c2cc(S(=O)(=O)NC3CCCCC3)ccc2F)cc1 | – | – | – | ? | – | ·
O=C(O)c1ccc(COc2ccc3ccccc3c2)o1 | – | – | – | ? | – | –
CCOc1ccc(CC(=O)Nc2c(C(=O)c3ccc(C)cc3)oc3ccccc23)cc1OCC | – | – | – | – | – | ·
Cc1cc(NC(=O)C(C)C)cc(-c2nc3ncccc3o2)c1O | – | – | – | – | – | ·
COc1ccc(-c2nc3ccc(NC(=O)COC(C)=O)cc3c(=O)n2Cc2ccccc2)cc1COc1ccc(NC(C)=O)cc1 | – | – | · | ? | · | ·
C[C@H](CO)N1C[C@H](C)[C@H](CN(C)C(=O)NC2CCCCC2)Oc2cc(-c3cccnc3)ccc2S1(=O)=O | · | · | – | · | · | –
O=C(Nc1ccc2c(c1)C(=O)NC2=O)c1cccc(C(F)(F)F)c1 | – | – | – | ? | 79.4µM | –
Cc1cc(S(=O)(=O)n2ccnc2C(C)C)cc([N+](=O)[O-])c1C | – | – | – | – | – | ·
Cc1ccc(-c2nc(-c3cc4cccc(OCc5cccc(F)c5)c4oc3=O)no2)cc1 | – | – | 35.5µM | – | 35.5µM | ·
SMILES | POLK inh | FEN1 inh | Pol eta inh | POLI inh | POLB inh | WRN helicase inh
CCOc1ccc2nc(N3CCC(C(=O)Nc4ccccc4CC)CC3)sc2c1 | – | – | – | – | – | ·
C=CCn1c(=O)[nH]c2cc(C(=O)N3CCN(c4cc(C)ccc4C)CC3)ccc2c1=O | – | – | – | – | – | –
N#Cc1ccc(CSc2nnc(NC(=O)c3ccc4ncsc4c3)s2)cc1 | – | – | 32µM | ? | – | ?
COc1cc(N)c(Cl)cc1C(=O)OCCN1CCCCC1 | – | 10.6µM | – | – | – | ·
Cc1n[nH]c(C)c1Sc1ccccc1[N+](=O)[O-] | – | – | – | – | – | –
Cc1ccc(C2=NOC(=O)/C2=C\c2ccc(C)o2)cc1 | – | ? | 79µM | ? | – | ?
Cc1ccc(NC(=O)CSc2sc3c(O)cc(=O)[nH]c3c2C#N)c(F)c1 | – | – | 56.2µM | ? | – | –[11.6 µM]
COc1ccc2cc3cc(C(=O)NC4CC4)sc3nc2c1 | – | – | – | – | 79µM | –
O=C1c2cc(O)cc(O)c2OC[C@@H]1c1ccc(O)c(O)c1 | 15µM | · | · | · | · | ·

Screening results from PubChem.
